This passage reports PBM binding z-score results from the supplement of paper PMC6555819.

What all share (assay): PBM binding z-score (relative to random genomic background probes); higher = stronger binding; sequences stand for … in GC…GCGATTGACAGCGTAGAATGAAGG
Test [1] has as its system PPARg:RXRa DBDmut IVT, anti-RXR (DBD mutation: RXRa K156A/R161A, NR concentration 270 nM, RXRa partner concentration 90 nM). The gist of the method:
(§1)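 Ligand-free nuclear receptor dimers were bound for 1 h to custom Agilent 4×180K protein-binding microarrays. Detection used antibodies against each partner (one per run). Binding z-scores rest on regression-normalized fluorescence, with random background probes as the reference.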

Test [2] relates to PPARg:RXRa IVT, anti-PPARg (NR concentration 270 nM, RXRa partner concentration 90 nM). In a few lines: as §1
Test [3] deals with PPARg DBDmut:RXRa IVT, anti-PPARg (DBD mutation: PPARg1 K132A/R137A, NR concentration 270 nM, RXRa partner concentration 90 nM). In a few lines:
as §1

The subject of test [4] is PPARg DBDmut IVT, anti-PPARg (DBD mutation: PPARg1 K132A/R137A, NR concentration 270 nM). In a few lines:
as §1

The test system of test [5] is PPARg homodimer (NR concentration 180 nM). In a few lines: as §1
The test system of test [6] is PXR:RXRa (NR concentration 270 nM, RXRa partner concentration 90 nM). The gist of the method:
as §1

The test system of test [7] is PXR homodimer (NR concentration 270 nM). In a few lines: as §1
For test [8], the system named is RARa:RXR (NR concentration 270 nM, RXRa partner concentration 90 nM). The gist of the method:
as §1

For test [9], the system named is RARa homodimer (NR concentration 270 nM). The gist of the method: as §1
Test [10] concerns RARb:RXRa (NR concentration 270 nM, RXRa partner concentration 90 nM). The gist of the method:
as §1

In test [11] the test system is RARb homodimer (NR concentration 270 nM). In a few lines:
as §1

In test [12] the test system is RARg:RXRa (NR concentration 270 nM, RXRa partner concentration 90 nM). The gist of the method:
as §1

Test [13] relates to RARg homodimer (NR concentration 270 nM). In a few lines: as §1
The test system of test [14] is RXRa DBDmut IVT, anti-RXR (DBD mutation: RXRa K156A/R161A, NR concentration 90 nM). In a few lines: as §1
For test [15], the system named is RXRa homodimer (NR concentration 180 nM). In a few lines: as §1
Test [16] deals with THRa:RXRa (NR concentration 90 nM, RXRa partner concentration 90 nM). The gist of the method:
as §1

The subject of test [17] is THRa homodimer (NR concentration 90 nM). In a few lines: as §1
Test [18] deals with VDR homodimer (NR concentration 270 nM). In a few lines:
as §1

In the case of TCTGCTAGGTCACCGATGGTCAGCTAATCTGCTA, the PBM binding z-score turned out to be 4.6 in test [1]; 4.81 in test [2]; 0.945 in [3]; 0.734 in [4]; 0.378 in test [5]; 1.91 in test [6]. For the same sequence, the PBM binding z-score is -1.04 in [7]; 2.75 in [8]; -1.39 in test [9]; 4.36 in [10]; 3.6 in test [11]; 4.74 in test [12]. For the same sequence, the PBM binding z-score in test [13] was 5.73; in [14], 0.891; in [15], 3.28; in test [16] it was 3.48; in test [17] it was 1.23; in test [18], -0.0284.

For the sequence ATCTCTAGGTAAACAAGTTCAGTGAATGCCGAAC, the PBM binding z-score came to 2.47 in test [1]; 2.16 in test [2]; 1.52 in test [3]; 1.13 in [4]; 1.19 in [5]; 1.47 in test [6]. The PBM binding z-score in test [7] amounted to 2.08; in test [8], 0.521; in [9], 1.04; in [10], 1.05; in test [11] it was 1.51; in test [12], 0.719. Besides, the PBM binding z-score in [13] was found to be 1.05; in [14] it was 1.09; in [15] it was 0.385; in test [16], 1.33; in test [17], 0.65; in test [18], 2.69.

Turning to TGAATTAGGTTATAAGATCAGGGAACGTTGCAAA, the PBM binding z-score in [1] was 5.05; in test [2] it was 4.53; in test [3] it was 1.08; in [4], 1.15; in test [5], 1.14; in test [6] it was -0.000172. Further, the PBM binding z-score is 0.301 in test [7]; -0.0809 in [8]; 1.34 in test [9]; 0.576 in [10]; -0.204 in [11]; 0.498 in test [12]. The PBM binding z-score in test [13] is 0.508; in test [14], -0.196; in test [15] it was 0.503; in [16] it was 0.533; in test [17], 0.0659; in test [18], 0.321.

Regarding ATATGTCGGTTACATCCGGGTCATTCAGGCTATG, the PBM binding z-score in [1] came to 2.55; in [2], 3.18; in [3], 2.61; in test [4], 1.84; in [5], 1.05; in [6] it was 2.85. Moreover, the PBM binding z-score in test [7] was 2.72; in test [8], 2.88; in test [9], 0.00144; in test [10] it was 1.91; in test [11], 2.58; in test [12], 2.37. Moreover, the PBM binding z-score in test [13] stood at 1.71; in test [14], 0.511; in [15] it was 2.45; in test [16], 3.31; in [17] it was 2.52; in [18] it was 3.41.

As to CGAACGAGGGCATGAGTTGGTAGCAAATGCCGAT, the PBM binding z-score was 2.72 in test [1]; 1.66 in test [2]; 0.738 in test [3]; -0.612 in [4]; -0.306 in test [5]; 0.171 in test [6]. Further, the PBM binding z-score in [7] was -0.43; in [8] it was 0.384; in test [9] it was -0.55; in test [10] it was 1.81; in [11], 0.553; in [12], 0.807. The PBM binding z-score in test [13] is 1.29; in [14], 1.87; in test [15] it was 0.675; in test [16], 1.03; in [17], -0.283; in [18], 0.904.

Turning to TCATGTAGATCAGCAGGTTAAGAAAGCTGGCCAA, the PBM binding z-score in test [1] was 1.87; in test [2] it was 0.284; in [3], -0.501; in [4], -0.804; in [5], 0.238; in test [6] it was 0.193. The PBM binding z-score in test [7] is 0.00655; in test [8] it was 0.125; in [9] it was -0.0627; in test [10], 0.286; in test [11] it was -0.0199; in test [12] it was -0.0908. Besides, the PBM binding z-score was -0.0942 in test [13]; 0.626 in test [14]; 0.381 in [15]; 0.195 in test [16]; -0.553 in test [17]; -0.749 in test [18].

For CAAACTAGATCACGAAAGGTCAAAGTCGAATGAC, the PBM binding z-score in test [1] stood at 3.85; in test [2], 4.1; in test [3], 1.64; in [4], 2.11; in test [5], 4.54; in [6] it was 5.85. The PBM binding z-score in test [7] stood at 2.42; in test [8], 6.41; in [9], 2.84; in [10], 4.5; in test [11] it was 4.84; in test [12], 5.87. The PBM binding z-score came out at 5.31 in test [13]; 1.47 in test [14]; 6.64 in [15]; 3.96 in test [16]; 1.07 in [17]; 2.71 in test [18].
